# Assay outcomes (PubChem)
# An excerpt weighted towards active compounds, which were near 3.3% of everything screened.
# D3 ag: qHTS of D3 Dopamine Receptor Agonist: qHTS; D3R DiscoveRx beta-arrestin cells, luminescence, 90 min; max activation, %; D(3) dopamine receptor (Homo sapiens), P35462; 410,000 compounds, 0.58% hits; AID 652048, 2013; in the data active means max activation above about 30%; further: 0% is about no effect
#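 Agonist-mode cell screen: cells plated at 1500/well and incubated overnight at 37 °C, then exposed to library compounds for 90 min at 37 °C. Detection reagent was added for 30–60 min at room temperature, and luminescence was read.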
# LDHA inh: qHTS assay for inhibitors of human lactate dehydrogenase. L-lactate dehydrogenase A chain (Homo sapiens), P00338. purified LDHA, NADH/diaphorase-resazurin fluorescence; hits give low values. activity change, % (values are at about 110 or 230 µM). 480,000 compounds, 0.15% hits. AID 1347041, 2019; in the data active means activity change below about -30%; inconclusive means mostly about -25% to -30%;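 further: plate controls were DMSO wells for no effect and wells without enzyme for full effect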
#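 Remaining NADH was detected by diaphorase (0.133 mg/mL) converting 37 µM resazurin to fluorescent resorufin, read at 0 and 20 minutes. The preceding 5-minute room-temperature reaction used 2 nM LDHA, 0.2 mM sodium pyruvate and 0.06 mM NADH at pH 7.4.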
# D3 antag: qHTS of D3 Dopamine Receptor Antagonist: qHTS. D(3) dopamine receptor (Homo sapiens), P35462. D3R cells, DiscoveRx beta-arrestin luminescence, antagonist mode; hits give low values. max response, negative = inhibition, %. 360,000 compounds, 2.5% hits; in the data active means max response below about -50%; inconclusive means no clear call, values can overlap the other calls; further: on the % scale 0 is the no-effect control and ±100 the full control effect
#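 Cells plated overnight at 1500 cells/well, then exposed to library compounds with dopamine controls for 90 minutes at 37 degrees C. DiscoveRx reagent added for 30–60 minutes at room temperature; luminescence read, quantitative HTS format.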
# PI4K2A block: qHTS for small molecular inhibitors of PI4K2A. Phosphatidylinositol 4-kinase type 2-alpha (Homo sapiens), Q9BTU6. purified PI4K2A, ADP-Glo luminescence, 1 h; hits give low values. activity change, negative = inhibition, % at 76.9 µM. 420,000 compounds, 0.13% hits; in the data active means activity change below about -50%; inconclusive means mostly about -30% to -49%;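 further: -100% = wells without enzyme as full effect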
# Target sequence (Q9BTU6 whole entry, looked up): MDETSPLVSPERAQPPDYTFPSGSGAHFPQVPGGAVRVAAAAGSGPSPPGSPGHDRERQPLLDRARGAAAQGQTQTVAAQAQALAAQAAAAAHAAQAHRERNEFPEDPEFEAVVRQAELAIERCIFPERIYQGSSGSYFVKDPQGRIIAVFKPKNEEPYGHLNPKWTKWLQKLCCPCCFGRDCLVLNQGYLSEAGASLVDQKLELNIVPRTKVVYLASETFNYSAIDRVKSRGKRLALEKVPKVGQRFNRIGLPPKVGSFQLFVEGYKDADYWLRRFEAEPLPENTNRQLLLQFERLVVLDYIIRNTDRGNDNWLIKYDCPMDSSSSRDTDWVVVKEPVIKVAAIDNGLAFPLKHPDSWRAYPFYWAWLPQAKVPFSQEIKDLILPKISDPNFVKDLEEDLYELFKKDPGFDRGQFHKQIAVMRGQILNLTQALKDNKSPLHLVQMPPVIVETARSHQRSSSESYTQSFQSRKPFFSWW
#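 In this quantitative HTS, ADP production by PI4K2A was quantified luminescently after 1 h at ambient temperature; 100 microM adenosine served as plate-quality control.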
# PI5P4Ka inh: qHTS for Inhibitors of phosphatidylinositol 5-phosphate 4-kinase (PI5P4K); AID 652105, 2013; max response, %; Phosphatidylinositol 5-phosphate 4-kinase type-2 alpha (Homo sapiens), P48426; 330,000 compounds, 1.2% hits; PI5P4Kalpha enzyme, ADP-Glo luminescence, 60 min; hits give low values; active means max response of -50% or lower; inconclusive means between -30% and -50%; inactive means -30% or higher; further: value at the top dose of about 77 µM; on the % scale 0 is the no-effect control and ±100 the full control effect
#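 Enzyme plus substrate dispensed, test compounds pinned in, then ATP (5 microM final) added. After 60 min at RT, ADP-Glo reagent 1 for 45 min and reagent 2 for 30 min preceded luminescence imaging.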
# ADP-Glo counter: qHTS for Inhibitors of PI5P4K: ADP-Glo counter assay; ADP-Glo detection counter-screen, luciferase luminescence, no enzyme; 1,100 tested, under 10 active; AID 743285, 2014; Potency, µM (highest dose often 76.9 µM), inactives show at the highest dose activity change, negative = inhibition, usual class: inhibitors; shares compounds with PI5P4Ka inh; active means well fitted curve in the direction sought with a large enough effect; inconclusive means small, poorly fitted or top-dose-only effect, or another doubt; inactive means no such curve, though single readings can be large or run the other way
# * marks the source's active call; other numbers are inactive results; ? = inconclusive; nt = no result given.
SMILES,D3 ag,LDHA inh,D3 antag,PI4K2A block,PI5P4Ka inh,ADP-Glo counter
COc1ccc(N2C(=O)C3ON(C4SC(=S)N(C)C4(C)C)C(c4ccc(Cl)cc4)C3C2=O)cc1 (stereo not given),1,-5,3,-4,3,nt
COc1ccc(Nc2ccccc2C(=O)O)cc1,-7,-1,-1,1,-64*,6%
O=C(CCn1nnc2ccccc21)Nc1nnc(Cc2ccccc2)s1,-2,-3,-5,-4,-53*,1%
CC(=O)C1=C(C)N(C2CCCC2)C(=O)C1(NC(=O)c1ccc(C(C)(C)C)cc1)C(F)(F)F (stereo not given),nt,-4,nt,nt,nt,nt
COc1cccc(-c2ccc(=O)n(CC(=O)N3CCC(Cc4ccccc4)CC3)n2)c1,nt,-7,nt,nt,nt,nt
CC1CCN(CC2CCCN(c3ncccc3C#N)C2)CC1 (stereo not given),nt,12,nt,nt,nt,nt
COc1ccc(S(=O)(=O)N(CCN2CCOCC2)Cc2cc(OC)ccc2OC)cc1,0,-7,-27,-7,2,nt
N#Cc1c(NC(=O)CSc2ncccn2)oc(-c2ccccc2)c1-c1ccccc1,3,3,-23,-8,-58*,6%
COc1ccc2nc(-c3ccco3)c(-c3ccco3)nc2c1,3,14,-7,-3,-58*,-3%
CCc1nc2oc3ccccc3c(=O)c2c(=O)n1-c1ccc(C)cc1,16,6,4,-2,-54*,3%
Cc1ccc(S(=O)(=O)Nc2ccc3nc(C)sc3c2)cc1,1,0,22,-5,-4,nt
CCCN1/C(=C2/SC(=S)N(CC)C2=O)C=Cc2ccccc21,-7,-3,-30,3,1,nt
COCc1ccc2oc(C(=O)O)cc2c1,-3,0,-1,-1,-68*,0%
Cn1nc(C(=O)Nc2nc(-c3ccncc3)cs2)c2ccccc2c1=O,nt,3,nt,nt,nt,nt
CCCc1nnc(NC(=S)Nc2ccccc2)s1,-4,0,-12,-3,4,nt
CC(=O)c1ccc(S(=O)(=O)Nc2cccc(-n3cnnn3)c2)cc1,-5,1,-7,-18,-67*,-7%
O=C(c1cccc(S(=O)(=O)N2CCOCC2)c1)N1CCC(Cc2ccccc2)CC1,1,-11,-13,7,19,nt
Nc1nc(CN2CCN(Cc3ccccc3)CC2)nc(N2CCCc3ccccc32)n1,-13,-1,-21,5,-2,nt
O=C(CCN1CCc2ccccc2C(c2ccccc2)C1)c1ccc2c(c1)OCCO2 (stereo not given),-16,2,?,12,-54*,-11%
CC[C@@H](C)[C@@H]1CN([C@@H](C)CN2CCC[C@H]2CN2C(N)=NC[C@@H]2Cc2ccccc2)C(=N)N1CCCC1CCCC1,-35,1,-1,-5,-22,nt
C=C(Cl)COc1ccc(Cl)cc1C(N)=O,nt,7,nt,nt,nt,nt
Cc1cc(C(=O)Nc2sccc2C#N)c2ccccc2n1,8,10,8,-4,-73*,1%
CSc1nsc(SCCC(=O)NCc2ccccc2)n1,nt,-8,nt,nt,nt,nt
O=C(COC(=O)CCc1nc2ccccc2c(=O)[nH]1)Nc1ccc(Cl)cn1,0,-1,9,1,-55*,1%
Cc1ccc(-c2csc(NC(=O)c3ccc(F)cc3)c2C(=O)O)cc1,-7,-3,11,0,-61*,1%
SMILES,D3 ag,LDHA inh,D3 antag,PI4K2A block,PI5P4Ka inh,ADP-Glo counter
CNC(=S)N(Cc1cccs1)Cc1cc2cc(OC)ccc2[nH]c1=O,7,-8,6,-5,-51*,1%
CCc1ccc2oc(-c3ccc(C)c(N)c3)nc2c1,nt,11,nt,nt,nt,nt
O=C(C[n+]1ccccc1Cl)c1ccc(I)cc1,nt,-1,nt,nt,nt,nt
Cn1c(=O)oc2cc(S(=O)(=O)Nc3ccccc3)ccc21,11,-4,6,-1,-55*,5%
CC(=O)N1CCc2c(sc(NC(=O)Cc3ccccc3)c2C(N)=O)C1,-10,0,0,4,-2,nt
Clc1cccc(Cl)c1CNc1ccc(N2CCCC2)cc1,1,21,10,-5,-51*,-13%
CCCn1c(C)cc(-c2csc(N)n2)c1C,-1,0,5,-26,-58*,-8%
O=C(NCc1ccccc1)C1=C[C@@H](c2ccc(Br)cc2)C[C@@H](OCCCCO)O1,-21,8,-23,0,-2,nt
COc1cccc(N2CCN(c3nc(-c4cccnc4)nc4ccccc34)CC2)c1,nt,1,nt,nt,nt,nt
CC(=O)c1ccc(OCc2c(-c3ccccc3)nnn2CC(=O)NS(=O)(=O)c2ccccc2C)cc1,-1,-5,-3,-4,-51*,-4%
O=C(NCc1ccccc1)C1c2ccccc2OCC(=O)N1CCc1ccccc1 (stereo not given),1,-3,6,0,-4,nt
CSc1ccc(/C=C(\C#N)C(N)=O)cc1,nt,-4,nt,nt,nt,nt
COCC(=O)N1CCN(c2oc(-c3ccccc3)nc2S(=O)(=O)c2ccccc2)CC1,nt,-1,nt,nt,nt,nt
Cc1ccc(OCn2ccc(C(=O)NCc3cnn(C)c3)n2)c(C)c1,nt,2,nt,nt,nt,nt
CCOc1ccc(NC(=O)c2cc(=O)[nH]c3ccccc23)cc1,5,-7,-11,-3,-51*,-6%
O=C(CN1CCN(c2ccccc2F)CC1)NCc1ccccc1,8,0,-27,4,-14,2%
CC1(C)Cc2cccc(OCC(=O)NCCOc3ccccc3)c2O1,0,-8,11,-1,-51*,-8%
O=C(O)c1cc(-c2ccc(-c3c(-c4ccc5c(c4)OCO5)noc3-c3ccsc3)cc2)nc2ccccc12,-43,-6,-21,0,-71*,0%
Cc1ccc(C)c(C2=NNC(=NCc3ccccc3)SC2)c1,-2,-4,?,-3,-65*,-3%
CNc1nc(N)c([N+](=O)[O-])c(Nc2cccc(OC)c2)n1,nt,nt,nt,1,nt,nt
COc1ccccc1OCC(=O)Nc1ccc2c(c1)OCO2,-7,5,-10,-5,-50*,0%
